Assays:
Experiment in all cases: DAPPL (digital affinity profiling via proximity ligation, sequencing); 10 mM Tris-HCl pH 7.5, 50 mM NaCl, 1 mM DTT, 4% glycerol, room temperature, 30 min; GST-TFs on glutathione beads, 16-mer random dsDNA library, 0.1% formaldehyde crosslink after washing; high values mean tight binding
FLI1 = biological target: T1, FLI1 (Homo sapiens, UniProt Q01543 1-452); details: protein: recombinant; tags: N-terminal GST; dsDNA, one strand shown
T1 sequence: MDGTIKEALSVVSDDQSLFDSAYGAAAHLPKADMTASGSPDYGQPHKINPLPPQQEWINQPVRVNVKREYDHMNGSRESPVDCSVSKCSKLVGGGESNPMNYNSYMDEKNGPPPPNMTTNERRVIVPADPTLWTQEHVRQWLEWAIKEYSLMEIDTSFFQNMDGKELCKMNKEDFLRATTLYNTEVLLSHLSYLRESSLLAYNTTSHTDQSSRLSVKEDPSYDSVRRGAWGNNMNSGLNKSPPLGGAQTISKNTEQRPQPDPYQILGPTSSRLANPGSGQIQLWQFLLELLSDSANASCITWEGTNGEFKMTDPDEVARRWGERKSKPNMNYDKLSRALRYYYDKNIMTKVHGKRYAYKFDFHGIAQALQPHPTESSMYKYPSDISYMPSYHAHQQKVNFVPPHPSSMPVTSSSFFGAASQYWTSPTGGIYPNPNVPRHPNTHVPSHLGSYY
In short: (§1)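 Beads coated with glutathione captured GST-fused human transcription factors that had been expressed in yeast, and the factors were then given DNA barcodes and pooled with a tag-only sample. The pools were incubated with 200 nmole of a random double-stranded 16-mer DNA library in Tris/NaCl/DTT/glycerol buffer for 30 min at room temperature, washed, crosslinked with 0.1% formaldehyde and proximity-ligated with BsaI/T4 ligase at 37 °C for 1 h. PCR amplification and Illumina NextSeq500 sequencing came last. Binding signal is each hexamer's read frequency for a factor divided by its frequency for the tag-only sample.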

ELK1 = biological target: T2, ELK1 (Homo sapiens, UniProt P19419 1-428); details: protein: recombinant; tags: N-terminal GST; dsDNA, one strand shown
T2 sequence: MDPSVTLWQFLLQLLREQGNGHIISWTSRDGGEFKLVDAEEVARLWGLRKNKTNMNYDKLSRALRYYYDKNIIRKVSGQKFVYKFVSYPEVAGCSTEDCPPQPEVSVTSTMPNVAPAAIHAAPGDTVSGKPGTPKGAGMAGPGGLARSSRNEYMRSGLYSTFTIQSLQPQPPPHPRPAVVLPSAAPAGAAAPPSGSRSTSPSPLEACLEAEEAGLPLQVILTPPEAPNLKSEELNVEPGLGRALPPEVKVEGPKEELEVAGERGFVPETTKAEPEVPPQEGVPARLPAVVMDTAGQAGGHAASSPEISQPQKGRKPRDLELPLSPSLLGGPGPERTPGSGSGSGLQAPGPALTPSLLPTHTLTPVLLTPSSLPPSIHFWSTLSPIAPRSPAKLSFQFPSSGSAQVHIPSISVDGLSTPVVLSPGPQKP
In short: as §1

GABPA = biological target: T3, GABPA (Homo sapiens, UniProt Q06546 1-454); details: protein: recombinant; tags: N-terminal GST; dsDNA, one strand shown
T3 sequence: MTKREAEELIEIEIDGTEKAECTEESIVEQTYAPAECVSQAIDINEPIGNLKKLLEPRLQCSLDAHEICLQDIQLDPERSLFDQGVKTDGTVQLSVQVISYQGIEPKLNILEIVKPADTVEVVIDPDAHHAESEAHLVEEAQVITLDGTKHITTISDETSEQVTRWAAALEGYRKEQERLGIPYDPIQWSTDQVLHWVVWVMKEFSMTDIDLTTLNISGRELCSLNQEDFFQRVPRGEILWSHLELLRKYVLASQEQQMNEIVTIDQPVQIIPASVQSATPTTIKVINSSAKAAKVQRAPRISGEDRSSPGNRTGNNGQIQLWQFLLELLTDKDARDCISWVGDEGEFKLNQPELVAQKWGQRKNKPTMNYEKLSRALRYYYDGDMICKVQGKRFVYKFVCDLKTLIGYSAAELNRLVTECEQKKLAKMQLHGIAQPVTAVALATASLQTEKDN
In short: as §1

ERG = biological target: T4, ERG (Homo sapiens, UniProt P11308 1-479); details: protein: recombinant; tags: N-terminal GST; dsDNA, one strand shown
T4 sequence: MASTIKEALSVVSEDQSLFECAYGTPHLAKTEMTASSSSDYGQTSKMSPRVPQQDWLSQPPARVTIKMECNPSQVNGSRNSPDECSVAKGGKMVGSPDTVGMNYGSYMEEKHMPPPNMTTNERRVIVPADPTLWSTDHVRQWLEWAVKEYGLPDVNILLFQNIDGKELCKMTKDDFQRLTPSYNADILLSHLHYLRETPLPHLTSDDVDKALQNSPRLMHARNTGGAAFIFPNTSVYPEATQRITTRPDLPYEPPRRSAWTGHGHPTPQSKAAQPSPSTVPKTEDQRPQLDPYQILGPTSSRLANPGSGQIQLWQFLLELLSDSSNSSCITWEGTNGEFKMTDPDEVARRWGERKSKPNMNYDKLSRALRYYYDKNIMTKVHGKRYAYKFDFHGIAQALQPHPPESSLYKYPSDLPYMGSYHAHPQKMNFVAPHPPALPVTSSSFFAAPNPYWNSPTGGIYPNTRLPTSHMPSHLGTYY
In short: as §1

ELF1 = ELF1 (Homo sapiens, UniProt P32519 1-619); details: protein: recombinant; tags: N-terminal GST; dsDNA, one strand shown
In short: as §1

EHF = biological target: T5, EHF (Homo sapiens, UniProt Q9NZC4 1-300); details: protein: recombinant; tags: N-terminal GST; dsDNA, one strand shown
T5 sequence: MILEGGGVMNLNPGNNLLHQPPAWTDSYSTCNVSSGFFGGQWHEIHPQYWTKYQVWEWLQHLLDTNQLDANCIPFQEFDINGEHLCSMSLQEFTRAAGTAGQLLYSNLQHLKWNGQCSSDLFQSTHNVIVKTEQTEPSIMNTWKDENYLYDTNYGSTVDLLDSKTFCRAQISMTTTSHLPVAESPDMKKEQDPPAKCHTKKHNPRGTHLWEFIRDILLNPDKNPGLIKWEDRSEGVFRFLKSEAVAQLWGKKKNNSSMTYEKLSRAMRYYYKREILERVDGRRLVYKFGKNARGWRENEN
In short: as §1

SPI1 = SPI1 (Homo sapiens, UniProt P17947 1-270); details: protein: recombinant; tags: N-terminal GST; dsDNA, one strand shown
In short: as §1

SPIB = SPIB (Homo sapiens, UniProt Q01892 1-262); details: protein: recombinant; tags: N-terminal GST; dsDNA, one strand shown
In short: as §1

ELK3 = biological target: T6, ELK3 (Homo sapiens, UniProt P41970 1-407); details: protein: recombinant; tags: N-terminal GST; dsDNA, one strand shown
T6 sequence: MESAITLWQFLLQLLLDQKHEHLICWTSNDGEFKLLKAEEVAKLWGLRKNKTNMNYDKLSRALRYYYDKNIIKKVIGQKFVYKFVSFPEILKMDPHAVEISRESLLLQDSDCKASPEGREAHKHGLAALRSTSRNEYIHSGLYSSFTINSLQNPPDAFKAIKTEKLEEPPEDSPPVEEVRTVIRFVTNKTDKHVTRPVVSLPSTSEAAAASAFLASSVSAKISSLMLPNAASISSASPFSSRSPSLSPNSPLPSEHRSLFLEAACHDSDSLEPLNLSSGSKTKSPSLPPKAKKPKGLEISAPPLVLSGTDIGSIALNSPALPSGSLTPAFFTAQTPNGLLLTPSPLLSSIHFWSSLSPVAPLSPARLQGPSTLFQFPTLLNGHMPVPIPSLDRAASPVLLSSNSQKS
In short: as §1

FEV = biological target: T7, FEV (Homo sapiens, UniProt Q99581 1-238); details: protein: recombinant; tags: N-terminal GST; dsDNA, one strand shown
T7 sequence: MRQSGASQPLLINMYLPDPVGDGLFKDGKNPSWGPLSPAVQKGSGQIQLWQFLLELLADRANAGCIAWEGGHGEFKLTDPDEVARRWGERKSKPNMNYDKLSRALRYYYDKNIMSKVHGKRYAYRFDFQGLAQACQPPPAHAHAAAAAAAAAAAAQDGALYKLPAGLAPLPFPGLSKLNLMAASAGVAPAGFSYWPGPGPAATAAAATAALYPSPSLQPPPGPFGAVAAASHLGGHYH
In short: as §1

ETV5 = ETV5 (Homo sapiens, UniProt P41161 1-510); details: protein: recombinant; tags: N-terminal GST; dsDNA, one strand shown
In short: as §1

HSF1 = HSF1 (Homo sapiens, UniProt Q00613 1-529); details: protein: recombinant; tags: N-terminal GST; chain copies: 3; dsDNA, one strand shown
In short: as §1

SPIC = biological target: T8, SPIC (Homo sapiens, UniProt Q8N5J4 1-248); details: protein: recombinant; tags: N-terminal GST; dsDNA, one strand shown
T8 sequence: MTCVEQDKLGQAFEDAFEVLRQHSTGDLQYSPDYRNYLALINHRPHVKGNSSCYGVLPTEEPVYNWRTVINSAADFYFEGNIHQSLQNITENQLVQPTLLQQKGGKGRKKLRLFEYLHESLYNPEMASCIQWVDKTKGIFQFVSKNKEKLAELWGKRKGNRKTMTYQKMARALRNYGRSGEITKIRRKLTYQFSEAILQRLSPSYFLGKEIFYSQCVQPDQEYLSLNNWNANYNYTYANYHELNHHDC
In short: as §1

ELF4 = ELF4 (Homo sapiens, UniProt Q99607 1-663); details: protein: recombinant; tags: N-terminal GST; dsDNA, one strand shown
In short: as §1

ELK4 = biological target: T9, ELK4 (Homo sapiens, UniProt P28324-2 1-405); details: protein: recombinant; tags: N-terminal GST; dsDNA, one strand shown
T9 sequence: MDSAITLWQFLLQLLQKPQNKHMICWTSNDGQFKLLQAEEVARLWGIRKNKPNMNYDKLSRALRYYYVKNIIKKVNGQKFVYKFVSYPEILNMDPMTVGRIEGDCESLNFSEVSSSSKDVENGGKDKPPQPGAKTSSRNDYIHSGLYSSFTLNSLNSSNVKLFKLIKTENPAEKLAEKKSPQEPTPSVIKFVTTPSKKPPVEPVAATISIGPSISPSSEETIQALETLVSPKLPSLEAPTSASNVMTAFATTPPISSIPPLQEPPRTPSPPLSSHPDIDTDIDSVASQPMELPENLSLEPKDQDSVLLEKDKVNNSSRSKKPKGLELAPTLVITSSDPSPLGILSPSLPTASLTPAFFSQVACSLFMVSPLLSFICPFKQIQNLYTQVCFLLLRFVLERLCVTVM
In short: as §1

ETV2 = biological target: T10, ETV2 (Homo sapiens, UniProt O00321 1-342); details: protein: recombinant; tags: N-terminal GST; dsDNA, one strand shown
T10 sequence: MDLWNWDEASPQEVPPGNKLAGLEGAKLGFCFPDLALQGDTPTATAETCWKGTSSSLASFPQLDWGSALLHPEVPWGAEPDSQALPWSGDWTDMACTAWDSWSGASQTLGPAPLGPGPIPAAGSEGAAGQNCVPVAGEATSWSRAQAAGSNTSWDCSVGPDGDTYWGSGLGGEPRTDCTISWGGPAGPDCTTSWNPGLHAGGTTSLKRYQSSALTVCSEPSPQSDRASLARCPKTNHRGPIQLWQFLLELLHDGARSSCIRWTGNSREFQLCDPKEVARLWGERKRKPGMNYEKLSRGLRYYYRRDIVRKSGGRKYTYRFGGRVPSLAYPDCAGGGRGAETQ
In short: as §1

ELF3 = biological target: T11, ELF3 (Homo sapiens, UniProt P78545 1-371); details: protein: recombinant; tags: N-terminal GST; dsDNA, one strand shown
T11 sequence: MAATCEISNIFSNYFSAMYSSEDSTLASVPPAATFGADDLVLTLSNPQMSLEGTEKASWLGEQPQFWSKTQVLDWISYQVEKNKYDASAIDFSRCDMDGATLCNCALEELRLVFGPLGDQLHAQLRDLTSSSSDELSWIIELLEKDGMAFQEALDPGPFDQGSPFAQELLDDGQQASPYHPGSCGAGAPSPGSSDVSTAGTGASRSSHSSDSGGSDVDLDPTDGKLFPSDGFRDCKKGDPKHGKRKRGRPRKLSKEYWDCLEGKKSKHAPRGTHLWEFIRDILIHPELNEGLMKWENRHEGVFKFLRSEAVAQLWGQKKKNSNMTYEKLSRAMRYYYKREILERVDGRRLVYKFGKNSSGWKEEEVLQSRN
In short: as §1

CRX = CRX (Homo sapiens, UniProt O43186 1-299); details: protein: recombinant; tags: N-terminal GST; dsDNA, one strand shown
In short: as §1

ETV1 = ETV1 (Homo sapiens, UniProt P50549 1-477); details: protein: recombinant; tags: N-terminal GST; dsDNA, one strand shown
In short: as §1

ELF1, sequence (P32519 whole entry): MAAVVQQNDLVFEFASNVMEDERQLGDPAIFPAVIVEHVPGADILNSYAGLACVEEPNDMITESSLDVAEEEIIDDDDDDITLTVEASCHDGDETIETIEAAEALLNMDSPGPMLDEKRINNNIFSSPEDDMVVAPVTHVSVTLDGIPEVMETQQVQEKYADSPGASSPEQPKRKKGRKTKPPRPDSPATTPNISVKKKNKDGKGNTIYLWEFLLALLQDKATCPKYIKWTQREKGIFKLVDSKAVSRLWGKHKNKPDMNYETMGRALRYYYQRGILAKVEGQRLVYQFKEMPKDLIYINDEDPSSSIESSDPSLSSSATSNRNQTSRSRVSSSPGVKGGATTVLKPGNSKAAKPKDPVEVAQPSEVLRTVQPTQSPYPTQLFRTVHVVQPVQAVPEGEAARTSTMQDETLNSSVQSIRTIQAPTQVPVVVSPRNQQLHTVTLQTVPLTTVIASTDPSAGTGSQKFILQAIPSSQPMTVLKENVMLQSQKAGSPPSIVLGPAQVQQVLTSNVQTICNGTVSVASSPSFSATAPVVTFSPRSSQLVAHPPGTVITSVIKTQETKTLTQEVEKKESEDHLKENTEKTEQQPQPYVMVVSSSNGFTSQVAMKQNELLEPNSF
SPIB, sequence (Q01892 whole entry): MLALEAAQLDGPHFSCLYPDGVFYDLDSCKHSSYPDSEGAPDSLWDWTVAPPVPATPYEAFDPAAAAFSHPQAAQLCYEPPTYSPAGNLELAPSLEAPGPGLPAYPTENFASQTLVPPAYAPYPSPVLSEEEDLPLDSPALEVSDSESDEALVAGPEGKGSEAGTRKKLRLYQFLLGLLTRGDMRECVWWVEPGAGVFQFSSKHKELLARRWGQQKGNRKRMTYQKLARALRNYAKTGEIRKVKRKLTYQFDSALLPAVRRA
CRX, sequence (O43186 whole entry): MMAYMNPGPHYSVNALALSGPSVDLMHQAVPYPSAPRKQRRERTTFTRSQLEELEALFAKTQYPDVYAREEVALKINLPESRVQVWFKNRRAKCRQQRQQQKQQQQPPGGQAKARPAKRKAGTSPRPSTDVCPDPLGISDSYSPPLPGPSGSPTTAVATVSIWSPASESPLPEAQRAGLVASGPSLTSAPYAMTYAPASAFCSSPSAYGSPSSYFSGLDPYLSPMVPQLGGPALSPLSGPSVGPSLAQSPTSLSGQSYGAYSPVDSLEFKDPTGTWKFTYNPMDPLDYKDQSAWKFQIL
ELF4, sequence (Q99607 whole entry): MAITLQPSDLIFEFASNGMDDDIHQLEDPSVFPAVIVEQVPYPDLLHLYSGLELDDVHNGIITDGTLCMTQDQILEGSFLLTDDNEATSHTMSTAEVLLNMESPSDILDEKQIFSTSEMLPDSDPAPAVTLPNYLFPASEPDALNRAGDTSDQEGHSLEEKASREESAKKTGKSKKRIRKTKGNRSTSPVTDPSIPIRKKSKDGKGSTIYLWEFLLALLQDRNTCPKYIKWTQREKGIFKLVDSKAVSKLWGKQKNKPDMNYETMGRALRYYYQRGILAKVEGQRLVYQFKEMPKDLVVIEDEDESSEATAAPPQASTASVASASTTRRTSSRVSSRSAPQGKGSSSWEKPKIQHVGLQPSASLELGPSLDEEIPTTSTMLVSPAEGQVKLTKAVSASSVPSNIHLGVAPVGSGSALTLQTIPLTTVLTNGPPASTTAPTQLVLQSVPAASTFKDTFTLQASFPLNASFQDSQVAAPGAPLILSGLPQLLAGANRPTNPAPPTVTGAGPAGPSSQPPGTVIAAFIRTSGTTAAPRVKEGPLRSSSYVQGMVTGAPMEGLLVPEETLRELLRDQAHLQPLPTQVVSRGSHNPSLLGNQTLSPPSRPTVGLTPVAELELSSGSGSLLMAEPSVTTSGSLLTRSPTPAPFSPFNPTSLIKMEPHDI
HSF1, sequence (Q00613 whole entry): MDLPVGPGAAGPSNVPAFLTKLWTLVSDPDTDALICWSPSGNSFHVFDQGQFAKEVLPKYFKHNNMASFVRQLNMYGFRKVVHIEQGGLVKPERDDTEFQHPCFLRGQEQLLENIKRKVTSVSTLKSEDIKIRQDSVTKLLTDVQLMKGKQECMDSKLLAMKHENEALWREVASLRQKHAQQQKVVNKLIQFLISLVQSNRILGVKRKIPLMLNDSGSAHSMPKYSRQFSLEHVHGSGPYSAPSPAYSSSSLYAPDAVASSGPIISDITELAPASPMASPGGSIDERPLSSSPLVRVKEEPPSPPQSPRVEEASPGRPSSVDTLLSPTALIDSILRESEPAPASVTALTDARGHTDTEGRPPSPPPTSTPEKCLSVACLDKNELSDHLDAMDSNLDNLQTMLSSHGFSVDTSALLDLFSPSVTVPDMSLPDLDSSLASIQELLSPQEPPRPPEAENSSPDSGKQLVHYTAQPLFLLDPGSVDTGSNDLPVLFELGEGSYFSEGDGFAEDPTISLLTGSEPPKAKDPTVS
ETV5, sequence (P41161 whole entry): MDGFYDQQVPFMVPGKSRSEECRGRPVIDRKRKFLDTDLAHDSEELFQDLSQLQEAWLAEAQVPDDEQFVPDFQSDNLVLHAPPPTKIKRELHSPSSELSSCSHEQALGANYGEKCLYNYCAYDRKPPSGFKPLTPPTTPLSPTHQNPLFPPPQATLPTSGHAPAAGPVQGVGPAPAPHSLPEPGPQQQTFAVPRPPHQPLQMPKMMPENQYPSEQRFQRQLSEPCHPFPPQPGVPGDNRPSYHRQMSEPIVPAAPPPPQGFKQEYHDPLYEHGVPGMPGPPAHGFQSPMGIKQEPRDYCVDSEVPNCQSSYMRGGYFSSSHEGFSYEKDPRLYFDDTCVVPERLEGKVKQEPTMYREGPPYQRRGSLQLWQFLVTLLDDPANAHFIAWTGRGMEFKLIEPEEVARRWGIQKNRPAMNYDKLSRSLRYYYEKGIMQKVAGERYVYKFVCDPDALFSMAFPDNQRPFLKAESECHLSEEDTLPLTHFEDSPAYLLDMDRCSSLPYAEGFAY
ETV1, sequence (P50549 whole entry): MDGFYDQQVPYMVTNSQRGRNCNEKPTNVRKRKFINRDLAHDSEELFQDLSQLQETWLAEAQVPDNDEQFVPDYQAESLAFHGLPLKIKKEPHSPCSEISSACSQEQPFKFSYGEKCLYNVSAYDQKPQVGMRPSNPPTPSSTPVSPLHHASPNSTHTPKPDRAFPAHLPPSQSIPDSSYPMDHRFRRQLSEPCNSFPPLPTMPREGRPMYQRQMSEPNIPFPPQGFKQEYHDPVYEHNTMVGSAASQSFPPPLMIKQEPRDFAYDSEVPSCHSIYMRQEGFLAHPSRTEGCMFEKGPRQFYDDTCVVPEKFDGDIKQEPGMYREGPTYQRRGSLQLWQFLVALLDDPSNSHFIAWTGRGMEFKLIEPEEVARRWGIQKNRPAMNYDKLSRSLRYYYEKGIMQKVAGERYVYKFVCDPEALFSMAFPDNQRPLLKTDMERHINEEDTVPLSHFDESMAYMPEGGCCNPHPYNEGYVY

## TTTATG
FLI1
  binding signal: 1.31 fold enrichment (6-mer frequency, TF over GST control)
ELK1
  binding signal: 1.21 fold enrichment (6-mer frequency, TF over GST control)
GABPA
  binding signal: 1.4 fold enrichment (6-mer frequency, TF over GST control)
ERG
  binding signal: 1.21 fold enrichment (6-mer frequency, TF over GST control)
ELF1
  binding signal: 1.18 fold enrichment (6-mer frequency, TF over GST control)
EHF
  binding signal: 1.34 fold enrichment (6-mer frequency, TF over GST control)
SPI1
  binding signal: 1.34 fold enrichment (6-mer frequency, TF over GST control)
SPIB
  binding signal: 1.29 fold enrichment (6-mer frequency, TF over GST control)
ELK3
  binding signal: 1.34 fold enrichment (6-mer frequency, TF over GST control)
FEV
  binding signal: 1.26 fold enrichment (6-mer frequency, TF over GST control)
ETV5
  binding signal: 1.36 fold enrichment (6-mer frequency, TF over GST control)
HSF1
  binding signal: 1.37 fold enrichment (6-mer frequency, TF over GST control)
SPIC
  binding signal: 1.5 fold enrichment (6-mer frequency, TF over GST control)
ELF4
  binding signal: 1.21 fold enrichment (6-mer frequency, TF over GST control)
ELK4
  binding signal: 1.16 fold enrichment (6-mer frequency, TF over GST control)
ETV2
  binding signal: 1.34 fold enrichment (6-mer frequency, TF over GST control)
ELF3
  binding signal: 1.37 fold enrichment (6-mer frequency, TF over GST control)
CRX
  binding signal: 1.74 fold enrichment (6-mer frequency, TF over GST control)
ETV1
  binding signal: 1.32 fold enrichment (6-mer frequency, TF over GST control)

Reference: PMC7862700, “An all-to-all approach to the identification of sequence-specific readers for epigenetic DNA modifications on cytosine”
